This is an account of results in PubChem BioAssay.

Values joined by “and” are separate entries in the source; they are usually repeats but may differ in a detail not shown here. Equal entries are not always repeated. For some assays here: Potency and affinity values are given separately. Active and inactive are the calls of the source. Unless noted, no rule for the calls is given here.

For experiment [1], the target named is Cell division control protein 42 homolog (Homo sapiens) (UniProt P60953). Nature of the experiment: activated mutant Cdc42 GTP-binding inhibitors, dose response, biochemical, multiplex bead flow cytometry, Bodipy-FL-GTP (AID 1333;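 active = fitted half-maximal concentration within the tested dose range, moderate curve steepness, a statistically real signal drop, and little compound fluorescence or tag-binding interference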). Background: A flow cytometer gives signals particle by particle.
The target is the same in experiment [2]. Nature of the experiment: wildtype Cdc42 GTP-binding inhibitors, dose response, biochemical, multiplex bead flow cytometry, Bodipy-FL-GTP (AID 1334;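 active = fitted half-maximal concentration within the tested range, moderate curve steepness, significant signal drop, and little compound fluorescence or bead-linkage interference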). The conditions noted are these: bead-based flow cytometry, Bodipy-FL-GTP binding to GST-Cdc42; at 100 µM (top of the series) unless noted.
In experiment [3] the target is GTPase HRas (Homo sapiens) (UniProt P01112). Nature of the experiment: inhibitors of GTP binding to wildtype Ras, dose response, biochemical, multiplex bead flow cytometry (AID 1335;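 active = fitted half-maximal concentration within 10 nM to 100 µM, steepness 0.5 to 2, significant signal drop, low assay interference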). Conditions: bead-based flow cytometry, Bodipy-GTP binding to GST-Ras; at 100 µM (top of the series) unless noted.
For experiment [4], the system named is Ras-related protein Rab-7a (dog), GTP binding. Nature of the experiment: Rab7 GTP binding inhibitors, potency, dose response, biochemical, wildtype, multiplex bead flow cytometry (AID 1336).
In experiment [5] the target is Ras-related C3 botulinum toxin substrate 1 (Homo sapiens) (UniProt P63000). The experiment in a line: wildtype Rac1 GTP binding inhibitors, dose response, biochemical, multiplex bead flow cytometry (AID 1340;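 active = dose curve with midpoint inside tested range, moderate steepness, plateau gap beyond fit error, low compound glow and bead-link interference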). Conditions: GST-Rac1 beads, Bodipy-FL-GTP binding; at 100 µM (top of the series) unless noted.
The target of experiment [6] is GTPase HRas (Homo sapiens) (UniProt P01112). Nature of the experiment: activated Ras mutant GTP binding inhibitors, dose response, biochemical, multiplex bead flow cytometry (AID 1341;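 active = dose-response curve with midpoint inside the tested range, moderate steepness, significant amplitude and little compound fluorescence or bead-attachment interference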;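 also: GST-tagged constitutively activated Ras mutant immobilized on beads and multiplexed with other GTPases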).
The nature of experiment [7]: RPL19A-GFP modulators, yeast TOR pathway, confirmation, cell-based, S. cerevisiae, flow cytometry, cherry picks, mother/daughter gates (AID 2270;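 active = GFP response below 50% of the DMSO control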). Conditions: S. cerevisiae RPL19A-GFP strain, 3 h, at 10 µM, stronger effect = lower value, 100 = same GFP as DMSO wells.
Experiment [8] in a line: LAP4-GFP expression modulators in yeast, confirmation, cell-based, cherry picks, flow cytometry, mother/daughter gates (AID 2271;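 active = GFP response above 150% of the DMSO control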;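 also: ratio of sample to DMSO plate mean so 100% equals DMSO level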). Conditions: S. cerevisiae LAP4-GFP strain, 3 h, at 10 µM, stronger effect = higher value, 100 means same as DMSO control.
Experiment [9] is described as follows: modulators of MEP2-GFP levels in yeast, confirmation, S. cerevisiae, flow cytometry GFP, cherry picks (AID 2272;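 active = GFP response above 150% of the DMSO control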;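 also: ratio of well signal to plate DMSO mean so 100% equals DMSO level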). The conditions noted are these: S. cerevisiae MEP2-GFP strain, 3 h, at 10 µM, stronger effect = higher value.
Experiment [10] is described as follows: AGP1-GFP expression modulators, hit retest, confirmation, cell-based, flow cytometry, S. cerevisiae, cherry picks (AID 2273;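 active = GFP response above 150% of the DMSO level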;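 also: median GFP channel fluorescence over the whole cell population gate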). The conditions noted are these: S. cerevisiae AGP1-GFP strain, 3 h, at 10 µM.
Experiment [11] is described as follows: modulators of CIT2-GFP expression in yeast, confirmation, S. cerevisiae, GFP fusion, cherry picks, mother/daughter gates (AID 2274;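 active = GFP response above 150% of the DMSO level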). Conditions: S. cerevisiae CIT2-GFP strain, flow cytometry, 3 h, at 10 µM, stronger effect = higher value.
A short description of experiment [12]: inhibitors of CD8+ T cell-vesicle binding, pilot screen, LFA-1/ICAM-1 modulator project, MLPCN validation set, flow cytometry (AID 2523;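 active = response below a set limit, under 55% cells CD8-positive and vesicle-bound, and CD8 cells' 90th-percentile brightness under 279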;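 as to vesicle binding response: mean PE anti-B7-1 fluorescence of CD8+ cells relative to row control; 100% = QL9-loaded vesicles with DMSO vehicle in the same plate row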). The conditions noted are these: 2C mouse CD8+ T cells, at 7 µM, stronger effect = lower value; double positive events: measured here: CD8+/vesicle+ event percentage.
The nature of experiment [13]: superoxide lowering in aged yeast cells, pilot screen, validation compound set (AID 2706;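 active = superoxide response below 65% of plate, a cut near 3 SD across the whole screen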;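 also: yeast exposed to compound for one week at 30 degrees C before staining; 100% = mean of all compound wells on the same plate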). Conditions: S. cerevisiae aging, superoxide DHE fluorescence; at 10 µM; stronger effect = lower value.
The target in experiment [14] is Beta-adrenergic receptor kinase 1 (Homo sapiens) (UniProt P25098). Nature of the experiment: GRK2 binders displacing RNA aptamer, biochemical, validation, human GRK2, bead flow cytometry (AID 488806;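 active = aptamer binding inhibition above 30%, about 3 SD of noise from non-fluorescent compounds; inactive = inhibition at or below 30%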). The conditions noted are these: bead-bound GRK2, FAM-aptamer displacement, at 10 µM, stronger effect = higher value.
The target of experiment [15] is Beta-2 adrenergic receptor (Homo sapiens) (UniProt P07550). Nature of the experiment: beta2AR agonists driving receptor internalization, pilot screen, cell-based, FAP fluorogen, flow cytometry, validation set (AID 504459;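 active = percent response above 42, roughly 3 SD of non-fluorescent test compounds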;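 also: agonist-driven loss of surface beta2AR via internalization measured by FAP dye flow cytometry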). The conditions noted are these: Am2.2-beta2AR cells, FAP surface receptor flow cytometry; at 10 µM; stronger effect = higher value.
Experiment [16] addresses AP-2 complex subunit beta (Homo sapiens) (UniProt P63010). The experiment in a line: inhibitors of arrestin peptide binding to AP2, pilot screen, biochemical, validation set, GST-AP2 beads, flow cytometry (AID 504541;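 active = inhibition above 54%, about 3 SD of non-fluorescent compounds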;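 also: AP2 carries R879A mutation and is captured from E. coli lysate; bead-bound FITC arrestin peptide fluorescence measuring arrestin peptide binding to AP2; 0% = DMSO wells and 100% = excess unlabeled arrestin peptide control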). The conditions noted are these: FITC arrestin peptide, at 10 µM, stronger effect = higher value, AP2 beta2 appendage fragment, R879A mutant.
A short description of experiment [17]: yeast V-ATPase proton transport modulators, S. cerevisiae, pHLuorin, HTS validation (AID 504600; in the data active = response above about 15%;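 also: plate controls were DMSO for no effect and reference compound for full effect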). Conditions: S. cerevisiae pHLuorin cytosolic pH, at 10 µM, stronger effect = higher value.
The test system of experiment [18] is anti-desmoglein-3 scFv antibody binding to human DSG3. The experiment in a line: inhibitors of anti-DSG3 scFv binding to DSG3, pilot screen, biochemical, validation compound set, bead-based, flow cytometry (AID 588368;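 active = binding below the plate cutoff, the plate median minus 3 SD, with a reading above zero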;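 also: signal is the median channel fluorescence of bead-bound GFP antibody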). Conditions: Protein G beads, DSG3-Fc, scFv-GFP binding, at 10 µM, stronger effect = lower value.
Experiment [19] is described as follows: inhibitors of fungal efflux pumps CDR1, CDR2, MDR1, pilot screen, validation compound set, multiplex, phenotypic (AID 588506;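 active = efflux inhibition above 0.42, the validation set average plus 4 SD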;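 also: Nile Red retained in cells so higher fluorescence means more efflux inhibition; 0 = negative control wells and 1 = enniatin B 25 µM full block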). The conditions noted are these: S. cerevisiae pump-expressing triplex, Nile Red efflux flow cytometry; at 10 µM; stronger effect = higher value; the pumps come from Candida albicans.
The target in experiment [20] is ATP-binding cassette sub-family B member 6 (Homo sapiens) (UniProt Q9NP58). Nature of the experiment: ABCB6 transporter inhibitors, pilot screen, K562-ABCB6 cells, flow cytometry, validation set (AID 588550;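 active = inhibition above the screen-wide mean plus 3 SD, about 51%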;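 also: 0% = DMSO wells and 100% = benzethonium chloride 70 µM positive control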). Conditions: K562-ABCB6 porphyrin accumulation, 1 h, at 10 µM, stronger effect = higher value.
A short description of experiment [21]: promoters of myeloid differentiation in arrested cells, primary screen, cell-based, GFP/MAC1 double positive, flow cytometry, validation set (AID 588685;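 active = differentiation response of at least 50%, scaled between solvent and reference control, from cells with both markers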;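 also: compound exposure lasts four days before antibody staining and flow analysis; 0% = DMSO wells and 100% = 5 µM fulvestrant positive control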). Conditions: ER-HoxA9 marrow cells, stronger effect = higher value, normalized: vehicle 0, fulvestrant 100.
The mark [22] stands for this setting: measured here: daughter cell gate.
[23] abbreviates: measured here: mother cell gate.
The mark [24] stands for this setting: measured here: daughter cell gate response.
Setting [25] is: measured here: mother cell gate response.

Sequence of GTPase HRas (Homo sapiens) (P01112 whole entry, looked up): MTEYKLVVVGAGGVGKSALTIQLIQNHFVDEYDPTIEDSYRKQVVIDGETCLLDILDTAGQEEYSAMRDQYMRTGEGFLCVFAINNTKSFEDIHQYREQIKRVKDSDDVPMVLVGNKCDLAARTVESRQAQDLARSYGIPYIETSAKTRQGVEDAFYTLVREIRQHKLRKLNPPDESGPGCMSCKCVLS
Sequence of Cell division control protein 42 homolog (Homo sapiens) (P60953 whole entry, looked up): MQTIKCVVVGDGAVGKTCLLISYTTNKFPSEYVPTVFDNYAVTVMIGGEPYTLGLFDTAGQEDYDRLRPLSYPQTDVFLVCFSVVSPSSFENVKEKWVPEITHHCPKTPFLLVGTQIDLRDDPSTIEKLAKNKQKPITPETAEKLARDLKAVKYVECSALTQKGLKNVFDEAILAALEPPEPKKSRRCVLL
Sequence of Beta-2 adrenergic receptor (Homo sapiens) (P07550 whole entry, looked up): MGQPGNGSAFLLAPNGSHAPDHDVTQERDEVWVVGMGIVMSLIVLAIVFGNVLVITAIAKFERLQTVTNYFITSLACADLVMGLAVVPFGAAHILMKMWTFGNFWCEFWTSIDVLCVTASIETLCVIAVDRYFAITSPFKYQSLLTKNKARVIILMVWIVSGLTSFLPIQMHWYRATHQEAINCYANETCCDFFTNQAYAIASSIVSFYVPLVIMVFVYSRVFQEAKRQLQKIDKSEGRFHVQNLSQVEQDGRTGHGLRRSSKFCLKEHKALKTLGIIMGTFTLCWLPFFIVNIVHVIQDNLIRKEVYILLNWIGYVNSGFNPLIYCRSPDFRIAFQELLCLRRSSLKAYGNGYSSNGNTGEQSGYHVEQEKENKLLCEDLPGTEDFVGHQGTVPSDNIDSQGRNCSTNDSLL
Sequence of AP-2 complex subunit beta (Homo sapiens) (P63010 whole entry, looked up, the tested form may be a part, one chain of several): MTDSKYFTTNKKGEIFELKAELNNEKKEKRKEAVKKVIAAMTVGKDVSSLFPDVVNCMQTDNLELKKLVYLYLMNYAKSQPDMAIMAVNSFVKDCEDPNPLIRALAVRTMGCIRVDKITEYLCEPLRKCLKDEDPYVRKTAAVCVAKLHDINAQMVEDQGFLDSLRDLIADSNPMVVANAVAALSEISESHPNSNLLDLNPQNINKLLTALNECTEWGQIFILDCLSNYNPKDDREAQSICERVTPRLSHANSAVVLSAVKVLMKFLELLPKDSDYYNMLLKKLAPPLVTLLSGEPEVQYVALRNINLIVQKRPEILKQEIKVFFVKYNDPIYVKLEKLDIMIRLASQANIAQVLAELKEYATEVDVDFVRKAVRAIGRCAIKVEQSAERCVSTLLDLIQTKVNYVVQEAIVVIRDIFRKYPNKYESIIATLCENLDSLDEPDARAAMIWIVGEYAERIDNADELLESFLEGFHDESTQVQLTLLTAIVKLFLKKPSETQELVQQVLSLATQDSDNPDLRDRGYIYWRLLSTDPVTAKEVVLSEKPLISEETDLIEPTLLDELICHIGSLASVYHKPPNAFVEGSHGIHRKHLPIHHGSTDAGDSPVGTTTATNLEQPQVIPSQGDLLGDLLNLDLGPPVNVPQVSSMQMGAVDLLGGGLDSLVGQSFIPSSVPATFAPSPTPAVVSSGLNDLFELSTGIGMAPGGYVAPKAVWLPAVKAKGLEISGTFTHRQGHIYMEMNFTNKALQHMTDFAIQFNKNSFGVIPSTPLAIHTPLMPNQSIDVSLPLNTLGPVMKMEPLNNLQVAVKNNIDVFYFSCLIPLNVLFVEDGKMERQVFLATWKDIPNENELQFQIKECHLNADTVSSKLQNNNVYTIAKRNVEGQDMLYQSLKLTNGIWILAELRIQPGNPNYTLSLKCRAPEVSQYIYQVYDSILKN
Sequence of ATP-binding cassette sub-family B member 6 (Homo sapiens) (Q9NP58 whole entry, looked up): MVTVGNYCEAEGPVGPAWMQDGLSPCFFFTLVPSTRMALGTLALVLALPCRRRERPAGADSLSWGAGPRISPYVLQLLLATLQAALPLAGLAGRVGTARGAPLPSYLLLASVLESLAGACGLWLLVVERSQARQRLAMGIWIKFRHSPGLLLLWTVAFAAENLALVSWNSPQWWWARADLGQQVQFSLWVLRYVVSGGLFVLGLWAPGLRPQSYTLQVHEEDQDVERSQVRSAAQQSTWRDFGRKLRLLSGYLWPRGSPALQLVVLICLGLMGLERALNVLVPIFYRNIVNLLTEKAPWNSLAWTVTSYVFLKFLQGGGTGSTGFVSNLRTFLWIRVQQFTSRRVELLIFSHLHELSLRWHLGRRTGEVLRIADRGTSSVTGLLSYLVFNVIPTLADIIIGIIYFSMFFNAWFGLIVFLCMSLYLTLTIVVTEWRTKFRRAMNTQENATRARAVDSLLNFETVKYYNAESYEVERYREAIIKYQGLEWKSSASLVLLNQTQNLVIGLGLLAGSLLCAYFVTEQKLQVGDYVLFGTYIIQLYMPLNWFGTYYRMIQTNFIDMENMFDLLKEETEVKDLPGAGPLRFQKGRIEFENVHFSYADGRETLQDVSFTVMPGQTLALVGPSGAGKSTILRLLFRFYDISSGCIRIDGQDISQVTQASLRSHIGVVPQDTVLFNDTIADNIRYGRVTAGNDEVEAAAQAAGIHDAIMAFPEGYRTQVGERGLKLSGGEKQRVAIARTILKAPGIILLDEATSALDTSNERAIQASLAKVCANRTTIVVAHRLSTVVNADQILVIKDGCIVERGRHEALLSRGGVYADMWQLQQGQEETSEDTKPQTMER
Sequence of Beta-adrenergic receptor kinase 1 (Homo sapiens) (P25098 whole entry, looked up): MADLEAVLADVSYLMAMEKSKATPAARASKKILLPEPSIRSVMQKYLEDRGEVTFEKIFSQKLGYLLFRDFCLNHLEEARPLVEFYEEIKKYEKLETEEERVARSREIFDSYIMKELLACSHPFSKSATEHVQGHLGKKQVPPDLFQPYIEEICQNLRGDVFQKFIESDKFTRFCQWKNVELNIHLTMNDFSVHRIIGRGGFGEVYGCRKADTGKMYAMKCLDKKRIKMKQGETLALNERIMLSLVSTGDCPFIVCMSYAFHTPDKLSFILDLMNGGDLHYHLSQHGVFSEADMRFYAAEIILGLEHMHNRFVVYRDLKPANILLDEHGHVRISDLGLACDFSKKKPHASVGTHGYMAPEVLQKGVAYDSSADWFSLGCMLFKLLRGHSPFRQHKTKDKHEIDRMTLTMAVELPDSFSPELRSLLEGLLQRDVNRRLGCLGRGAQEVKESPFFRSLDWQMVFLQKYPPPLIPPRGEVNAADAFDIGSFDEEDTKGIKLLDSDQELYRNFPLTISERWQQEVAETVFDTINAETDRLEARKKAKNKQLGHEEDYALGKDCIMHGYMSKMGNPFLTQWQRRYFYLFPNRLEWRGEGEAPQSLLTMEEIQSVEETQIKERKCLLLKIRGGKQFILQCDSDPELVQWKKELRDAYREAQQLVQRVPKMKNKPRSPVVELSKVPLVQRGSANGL

With `O=C(C#Cc1ccccc1)c1cccc([N+](=O)[O-])c1`, the molecule was classed as inactive in experiment [1], in experiment [4] and in experiment [6]. Further, in [2], the fluorescence, percent of control (lower = inhibition) was 50.9% and 49.2%. In addition, the GTP binding, percent of control in experiment [3] is 170% and 92.3%. This molecule yielded a GTP binding signal, raw median fluorescence (lower = inhibition) (MCF (arbitrary fluorescence units)) in experiment [5] of 92.8. Further, the GFP response vs DMSO in experiment [7] is 92.5% (inactive); in experiment [7] (setting [22]) it was 95.9%; in experiment [7] (setting [23]), 85.9%; in experiment [9], 121% (inactive). Also, the GFP response relative to DMSO in experiment [8] is 182% (active); in experiment [8] (setting [24]), 166%; in experiment [8] (setting [25]), 183%. The GFP response, % of DMSO was 112% (inactive) in [10], 105% (inactive) in experiment [11], 110% in experiment [11] (setting [22]) and 97.3% in experiment [11] (setting [23]).

Consider `O=C1c2ccccc2-c2onc3ccc(Oc4ccccc4)c1c23`, for which the result in [1], in [4] and in experiment [6] was inactive. In experiment [2], this molecule had a fluorescence, percent of control (lower = inhibition) of 27.9%. In [3], this molecule returned a GTP binding, percent of control of 46.3%. Further, the GTP binding signal, raw median fluorescence (lower = inhibition) (MCF (arbitrary fluorescence units)) in experiment [5] stood at 183. In addition, the GFP response vs DMSO in [7] is 86.5% (inactive); in experiment [7] (setting [22]), 86.6%; in [7] (setting [23]), 85.9%; in experiment [9], 113% (inactive). In addition, the values for the GFP response relative to DMSO in experiment [8], in experiment [8] (setting [24]) and in experiment [8] (setting [25]) were 147% (inactive), 136% and 150%, respectively. The GFP response, % of DMSO in [10] is 84.3% (inactive); in experiment [11], 95.2% (inactive); in experiment [11] (setting [22]) it was 94.8%; in experiment [11] (setting [23]) it was 94.4%.

Turning to `Cc1cccc(-n2nc(CC#N)c(C#N)c2N)c1`, the result in experiment [1], in [4] and in experiment [6] was inactive. In [2], this molecule came in with a fluorescence, percent of control (lower = inhibition) of 33.5%. The GTP binding, percent of control in [3] amounted to 74.8%.

As usually defined, the inhibition is the change of the read-out against control, counted positive when it falls. For the molecule `CCN1/C(=C/C=C/C=C/c2sc3ccccc3[n+]2CC)Sc2ccccc21`, the call in experiment [1] and in experiment [6] was inactive. The same molecule gave a fluorescence, percent of control (lower = inhibition) in experiment [2] of 1.8%. In [3], this molecule came in with a GTP binding, percent of control of 2%. Further, the GTP binding, % of control in [4] is 4.4% [at 3.7 µM] (inactive). For the same molecule, the GTP binding signal, raw median fluorescence (lower = inhibition) (MCF (arbitrary fluorescence units)) in experiment [5] amounted to 1.8. In experiment [12], this molecule displayed a double positive events of 81.6%. Besides, the vesicle binding response in experiment [12] was 109% (inactive). The superoxide response (% of plate) in [13] is 89.6% (inactive). Besides, in experiment [14], the aptamer binding inhibition was 39% (active). In addition, the response is -16.6% (inactive) in experiment [15] and -3.07% (inactive) in experiment [17]. In addition, the inhibition is 75.8% (active) in experiment [16] and 10% (inactive) in experiment [20]. The binding (% of control) in experiment [18] is 121% (inactive). In addition, the efflux inhibition (fraction of control) in experiment [19] was 0.73 (active). Moreover, the differentiation response in [21] is 7.37% (inactive).

Consider `O=C(O)c1ccc(COc2ccccc2Cl)o1`, for which the outcome in experiment [1], in [4] and in experiment [6] was inactive. This molecule also showed a fluorescence, percent of control (lower = inhibition) in [2] of 73.5%. Moreover, the GTP binding, percent of control in [3] was determined as 96.7%.

With `Cn1cc(C(=O)N2CCc3ccccc3C2)c(=O)c2cc(S(=O)(=O)N3CCCCC3)ccc21`, the outcome in experiment [1], in experiment [4] and in experiment [6] was inactive. This molecule also showed a fluorescence, percent of control (lower = inhibition) in experiment [2] of 60.6%. The same molecule showed a GTP binding, percent of control in experiment [3] of 110%. This molecule gave a GTP binding signal, raw median fluorescence (lower = inhibition) (MCF (arbitrary fluorescence units)) in experiment [5] of 370.

Consider `O=C(O)c1cn(CCOc2ccccc2)c2ccccc12`, for which the molecule was called inactive in experiment [1], in [4] and in [6]. For the same molecule, the fluorescence, percent of control (lower = inhibition) in experiment [2] turned out to be 76.5%. In addition, the GTP binding, percent of control in [3] turned out to be 92.7%.

Turning to `CC(C)(C)C(=O)/C=c1\s/c(=C\c2ccc(-c3ccc([N+](=O)[O-])cc3)o2)c(=O)n1CC(=O)NC(N)=O`, the call in experiment [1], in experiment [4] and in [6] was inactive. Besides, the fluorescence, percent of control (lower = inhibition) in experiment [2] is 99.6%. For the same molecule, the GTP binding, percent of control in experiment [3] worked out at 141%. Moreover, the GTP binding signal, raw median fluorescence (lower = inhibition) (MCF (arbitrary fluorescence units)) in experiment [5] was 256. Moreover, the GFP response vs DMSO in experiment [7] was 101% (inactive); in experiment [7] (setting [22]), 101%; in experiment [7] (setting [23]), 101%; in [9], 112% (inactive). The GFP response relative to DMSO in experiment [8] is 102% (inactive); in experiment [8] (setting [24]) it was 99.7%; in experiment [8] (setting [25]) it was 103%. In addition, the GFP response, % of DMSO in experiment [10] was 101% (inactive); in experiment [11] it was 99.7% (inactive); in experiment [11] (setting [22]), 100%; in experiment [11] (setting [23]), 98.7%.
